This passage reports outcome, fluorescence, % of fluorescent control and fluorescence, % of fluorescein control results from PubChem BioAssay (Tox21).

A number with no mark means an inactive call. Active and inactive are the calls of the source. The call rests on the fitted dose curve; in most records, active means well fitted curve in the direction sought with a large enough effect in the repeat runs; inconclusive means weak or mixed curves; inactive means flat fitted curve, though single readings scatter.
On the % scale 0 is the no-effect control and ±100 the full control effect.

The first experiment is described as follows: qHTS assay to test for compound auto fluorescence at 460 nm (blue) in HepG2 cell free culture (AID 720685). The following applies: Cell-free culture medium, blue autofluorescence 405/460 nm; series mostly up to 91.3 µM. In a few lines: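 Compound (23 nL) or DMSO pinned into cell-free MEM with 10% FBS; blue fluorescence read at 405/460 nm excitation/emission, expressed as auto-fluorescence equivalency to triamterene.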
For orientation: In qHTS, concentration-response curves come from the screen itself.
With `COc1nc(C)nc(NC(=O)NS(=O)(=O)c2ccccc2OCCCl)n1`, the compound was called inactive.
As to `CCCCNC(=S)NCCCC`, the call was inactive.
As for `O=C1CCC(C2CCCCC2)CC1`, the result was inactive.
As for `CCCc1c2oc(C(=O)O)cc(=O)c2cc2c(=O)cc(C(=O)O)n(CC)c12`, the call was inactive.
As for `CC(CNC1CCCCC1)OC(=O)c1ccccc1` (configuration not stated), the fluorescence, % of fluorescent control was -0.0346% [at 18.6 µM].
Regarding `CC(C)OC(C)C`, the outcome was inactive.
As for `OCCN(CCO)c1ccccc1`, the compound was called inactive.
Consider `O=C(C(Cl)Cl)N1CCOC12CCCCC2`, for which the call was inactive.
Turning to `CCCCCCCCCC#N`, the compound was classed as inactive.
Take `CCOC(=O)C(Br)c1ccccc1` (configuration not stated): the result was inactive.
Same read-out and setting: as for `C[C@@H](N)C(=O)O`, the entry is “inactive”.
As to `O=C1N(c2ccccc2)c2ccccc2C1(Cc1ccncc1)Cc1ccncc1`, the call was inactive.
Turning to `Cc1ccsc1C(=CCCN1CCC[C@@H](C(=O)O)C1)c1sccc1C`, the compound was called inactive.
For the compound `C=CCc1cc(OC)c(O)c(C(=O)NCCO)c1`, the compound was classed as inactive.
With `CCc1cc(Cl)c(OC)c(C(=O)NC[C@@H]2CCCN2CC)c1O`, the call was inactive.
As to `CCC(=O)O[C@]1(C(=O)SCF)[C@H](C)C[C@H]2[C@@H]3C[C@H](F)C4=CC(=O)C=C[C@]4(C)[C@@]3(F)[C@@H](O)C[C@@]21C`, the fluorescence, % of fluorescent control is 0.0563% [at 18.6 µM].
As to `NNS(=O)(=O)c1ccc(Oc2ccc(S(=O)(=O)NN)cc2)cc1`, the outcome was inactive.
As for `CN(CC1(C)CCCO1)S(=O)(=O)c1ccc(Cl)c(S(N)(=O)=O)c1` (configuration not stated), the compound was called inactive.
Take `CCCCCOc1ccc(C2SC(=O)NC2=O)cc1OCC` (configuration not stated): the compound was classed as inactive.
On to `CCCCNCCCC`, for which the outcome was inactive.
For `CC(C)c1ccccc1`, the compound was called inactive.
Same read-out and setting: as for `Cc1cc(S(=O)(=O)O)c(N)cc1Cl`, the entry is “inactive”.
In the case of `COc1cc(N)c(Cl)cc1C(=O)NC1CCN(Cc2ccccc2)CC1`, the fluorescence, % of fluorescent control is 2.92% [at 18.6 µM].
In the case of `CCOC(=O)C1CC(=O)C(=C(O)C2CC2)C(=O)C1` (configuration not stated), the call was inactive.
Still for that read-out and setting: as for `O=S(=O)(O)C(F)(F)F`, the entry is “inactive”.
`O=c1[nH]cnc2c1ncn2[C@@H]1O[C@H](CO)[C@@H](O)[C@H]1O`: the outcome was inactive.
Consider `Cc1cc(NS(=O)(=O)c2ccc(N)cc2)nc(C)n1`, for which the compound was classed as inactive.
In the case of `CC(C)CCCCCCc1ccc(OCCOCCO)cc1`, the compound was classed as inactive.
`CC1(C)S[C@@H]2[C@H](NC(=O)C(C(=O)O)c3ccccc3)C(=O)N2[C@H]1C(=O)O` (some centres not stated): the compound was called inactive.
On to `O=C1C=CC(=O)O1`, for which the outcome was inactive.

A further experiment is described as follows: qHTS assay to test for compound auto fluorescence at 535 nm (green) in HepG2 cell free culture (AID 720686). The conditions noted are these: Cell-free medium, green autofluorescence 485/535 nm; series mostly up to 91.3 µM.
In the case of `COc1nc(C)nc(NC(=O)NS(=O)(=O)c2ccccc2OCCCl)n1`, the call was inactive.
Still for that read-out and setting: as for `CCCCNC(=S)NCCCC`, the entry is “inactive”; as for `CC(C)(C)c1cccc(O)c1`, “inactive”; as for `O=C1CCC(C2CCCCC2)CC1`, “inactive”.
`COC(=O)c1ccc2cc(C(=O)OC)ccc2c1`: the fluorescence, % of fluorescein control is -0.0122% [at 18.6 µM].
In the case of `CCCc1c2oc(C(=O)O)cc(=O)c2cc2c(=O)cc(C(=O)O)n(CC)c12`, the outcome was inactive.
With `CCCCCCCCCC#N`, the outcome was inactive.
As to `CCOC(=O)C(Br)c1ccccc1` (configuration not stated), the compound was called inactive.
With `C[C@@H](N)C(=O)O`, the compound was classed as inactive.
On to `O=C1N(c2ccccc2)c2ccccc2C1(Cc1ccncc1)Cc1ccncc1`, for which the call was inactive.
As for `Cc1ccsc1C(=CCCN1CCC[C@@H](C(=O)O)C1)c1sccc1C`, the compound was classed as inactive.
Same read-out and setting: as for `C=CCc1cc(OC)c(O)c(C(=O)NCCO)c1`, the entry is “inactive”; as for `CCc1cc(Cl)c(OC)c(C(=O)NC[C@@H]2CCCN2CC)c1O`, “inactive”.
Turning to `CCCCOc1cc(C(=O)NCCN(CC)CC)c2ccccc2n1`, the fluorescence, % of fluorescein control was -0.0334% [at 18.6 µM].
On the same count and under the same terms, as for `CCC(=O)O[C@]1(C(=O)SCF)[C@H](C)C[C@H]2[C@@H]3C[C@H](F)C4=CC(=O)C=C[C@]4(C)[C@@]3(F)[C@@H](O)C[C@@]21C`, the figure is 0.0971% [at 18.6 µM].
For the compound `NNS(=O)(=O)c1ccc(Oc2ccc(S(=O)(=O)NN)cc2)cc1`, the outcome was inactive.
For the compound `CN(CC1(C)CCCO1)S(=O)(=O)c1ccc(Cl)c(S(N)(=O)=O)c1` (configuration not stated), the result was inactive.
The same measure, in the same setting: with `CCCCCOc1ccc(C2SC(=O)NC2=O)cc1OCC` (configuration not stated) the entry was “inactive”; with `CCCCNCCCC`, “inactive”.
Same read-out and setting: with `CC(C)c1ccccc1` the entry was “inactive”; with `CC/C=C\CCOC(=O)C(C)C`, “inactive”.
In the case of `CCC1(C)NC(=O)NC1=O` (configuration not stated), the outcome was inactive.
Take `Cc1cc(S(=O)(=O)O)c(N)cc1Cl`: the call was inactive.
For the compound `COc1cc(N)c(Cl)cc1C(=O)NC1CCN(Cc2ccccc2)CC1`, the fluorescence, % of fluorescein control was -0.0056% [at 18.6 µM].
For the compound `CCOC(=O)C1CC(=O)C(=C(O)C2CC2)C(=O)C1` (configuration not stated), the result was inactive.
Still for that read-out and setting: with `O=S(=O)(O)C(F)(F)F` the entry was “inactive”; with `O=c1[nH]cnc2c1ncn2[C@@H]1O[C@H](CO)[C@@H](O)[C@H]1O`, “inactive”.
As for `CC(C)CCCCCCc1ccc(OCCOCCO)cc1`, the compound was called inactive.
As to `CC1(C)S[C@@H]2[C@H](NC(=O)C(C(=O)O)c3ccccc3)C(=O)N2[C@H]1C(=O)O` (some centres not stated), the call was inactive.
For the compound `CCCCCCCCOC(=O)CCCCCCCCC(=O)OCCCCCCCC`, the compound was called inactive.
On the same count and under the same terms, with `O=C1C=CC(=O)O1` the entry was “inactive”.

A short description of another experiment: qHTS assay to test for compound auto fluorescence at 460 nm (blue) in HepG2 cells (AID 720687). The following applies: autofluorescence 405/460 nm, 1 h; series mostly up to 91.3 µM. In a few lines:
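Blue-channel autofluorescence (Ex/Em 405/460 nm, triamterene-equivalent) was measured after 1 hr compound exposure at 37 C, 5% CO2. Cells were HepG2, plated overnight at 37 C in MEM plus 10% FBS.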
In the case of `COc1nc(C)nc(NC(=O)NS(=O)(=O)c2ccccc2OCCCl)n1`, the compound was classed as inactive.
Take `CCCCNC(=S)NCCCC`: the call was inactive.
Consider `CC(C)(C)c1cccc(O)c1`, for which the call was inactive.
In the case of `O=C1CCC(C2CCCCC2)CC1`, the result was inactive.
In the case of `COC(=O)c1ccc2cc(C(=O)OC)ccc2c1`, the fluorescence, % of fluorescent control is 0.0678% [at 18.6 µM].
For `CCCc1c2oc(C(=O)O)cc(=O)c2cc2c(=O)cc(C(=O)O)n(CC)c12`, the result was inactive.
For the compound `CC(CNC1CCCCC1)OC(=O)c1ccccc1` (configuration not stated), the fluorescence, % of fluorescent control is -0.124% [at 18.6 µM].
As for `CC(C)OC(C)C`, the compound was classed as inactive.
Turning to `O=C(C(Cl)Cl)N1CCOC12CCCCC2`, the outcome was inactive.
Turning to `CCCCCCCCCC#N`, the outcome was inactive.
Consider `CCOC(=O)C(Br)c1ccccc1` (configuration not stated), for which the compound was called inactive.
The same measure, in the same setting: as for `C[C@@H](N)C(=O)O`, the entry is “inactive”; as for `O=C1N(c2ccccc2)c2ccccc2C1(Cc1ccncc1)Cc1ccncc1`, “inactive”; as for `Cc1ccsc1C(=CCCN1CCC[C@@H](C(=O)O)C1)c1sccc1C`, “inactive”.
Same read-out and setting: as for `C=CCc1cc(OC)c(O)c(C(=O)NCCO)c1`, the entry is “inactive”; as for `CCc1cc(Cl)c(OC)c(C(=O)NC[C@@H]2CCCN2CC)c1O`, “inactive”.
Take `CCC(=O)O[C@]1(C(=O)SCF)[C@H](C)C[C@H]2[C@@H]3C[C@H](F)C4=CC(=O)C=C[C@]4(C)[C@@]3(F)[C@@H](O)C[C@@]21C`: the fluorescence, % of fluorescent control was -0.137% [at 18.6 µM].
`NNS(=O)(=O)c1ccc(Oc2ccc(S(=O)(=O)NN)cc2)cc1`: the result was inactive.
Consider `CN(CC1(C)CCCO1)S(=O)(=O)c1ccc(Cl)c(S(N)(=O)=O)c1` (configuration not stated), for which the call was inactive.
As for `CCCCCOc1ccc(C2SC(=O)NC2=O)cc1OCC` (configuration not stated), the result was inactive.
With `CCCCNCCCC`, the compound was classed as inactive.
Take `CC/C=C\CCOC(=O)C(C)C`: the compound was called inactive.
For `CCC1(C)NC(=O)NC1=O` (configuration not stated), the compound was classed as inactive.
For `Cc1cc(S(=O)(=O)O)c(N)cc1Cl`, the result was inactive.
`COc1cc(N)c(Cl)cc1C(=O)NC1CCN(Cc2ccccc2)CC1`: the fluorescence, % of fluorescent control is 0.034% [at 18.6 µM].
Take `CCOC(=O)C1CC(=O)C(=C(O)C2CC2)C(=O)C1` (configuration not stated): the compound was classed as inactive.
Turning to `O=S(=O)(O)C(F)(F)F`, the compound was called inactive.
Regarding `O=c1[nH]cnc2c1ncn2[C@@H]1O[C@H](CO)[C@@H](O)[C@H]1O`, the outcome was inactive.
Take `CC(C)CCCCCCc1ccc(OCCOCCO)cc1`: the call was inactive.
As to `CC1(C)S[C@@H]2[C@H](NC(=O)C(C(=O)O)c3ccccc3)C(=O)N2[C@H]1C(=O)O` (some centres not stated), the result was inactive.
Consider `O=C1C=CC(=O)O1`, for which the outcome was inactive.
